Common to all, as to test: DAPPL (digital affinity profiling via proximity ligation, sequencing); 10 mM Tris-HCl pH 7.5, 50 mM NaCl, 1 mM DTT, 4% glycerol, room temperature, 30 min; GST-TFs on glutathione beads, 16-mer random dsDNA library, 0.1% formaldehyde crosslink after washing; high values mean tight binding
Common to all, as to settings: protein: recombinant; tags: N-terminal GST; dsDNA, one strand shown

Test [1] deals with T1, ELK1 (Homo sapiens, UniProt P19419 1-428).
T1 sequence: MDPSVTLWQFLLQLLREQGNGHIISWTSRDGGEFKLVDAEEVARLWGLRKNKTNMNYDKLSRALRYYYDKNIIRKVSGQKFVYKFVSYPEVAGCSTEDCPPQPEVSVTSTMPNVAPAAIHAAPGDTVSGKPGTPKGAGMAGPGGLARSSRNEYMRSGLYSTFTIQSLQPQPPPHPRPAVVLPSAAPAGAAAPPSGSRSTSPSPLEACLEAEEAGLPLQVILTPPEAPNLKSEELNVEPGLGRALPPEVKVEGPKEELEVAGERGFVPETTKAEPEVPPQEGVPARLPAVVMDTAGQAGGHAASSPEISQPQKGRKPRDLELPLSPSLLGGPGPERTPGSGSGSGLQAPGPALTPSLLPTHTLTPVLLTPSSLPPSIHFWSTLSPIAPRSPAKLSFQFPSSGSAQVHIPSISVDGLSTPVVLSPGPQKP
The essentials:
(§1)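 A tag-only sample was pooled with DNA-barcoded human transcription factors that had been expressed in yeast as GST fusions and captured on glutathione beads. The pools were incubated for 30 min at room temperature with 200 nmole of a random double-stranded 16-mer DNA library in Tris/NaCl/DTT/glycerol buffer, then washed, crosslinked with 0.1% formaldehyde, proximity-ligated (BsaI/T4 ligase, 1 h, 37 °C), PCR-amplified and sequenced on an Illumina NextSeq500. Binding signal is each hexamer's read frequency for a factor divided by its frequency for the tag-only sample.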

The target of test [2] is T2, GABPA (Homo sapiens, UniProt Q06546 1-454).
T2 sequence: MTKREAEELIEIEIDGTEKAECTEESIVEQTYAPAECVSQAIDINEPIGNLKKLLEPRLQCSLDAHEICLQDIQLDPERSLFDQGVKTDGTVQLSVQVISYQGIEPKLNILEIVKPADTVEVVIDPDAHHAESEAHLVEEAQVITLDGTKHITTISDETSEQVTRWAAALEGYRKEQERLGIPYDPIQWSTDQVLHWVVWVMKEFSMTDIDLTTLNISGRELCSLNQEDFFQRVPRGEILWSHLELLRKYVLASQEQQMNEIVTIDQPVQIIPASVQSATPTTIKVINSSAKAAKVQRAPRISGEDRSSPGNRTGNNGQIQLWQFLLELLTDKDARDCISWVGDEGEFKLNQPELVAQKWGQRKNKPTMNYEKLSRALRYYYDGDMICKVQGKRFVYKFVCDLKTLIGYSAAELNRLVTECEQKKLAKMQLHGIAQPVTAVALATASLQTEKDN
The gist of the method: as §1

For test [3], the target named is T3, ERG (Homo sapiens, UniProt P11308 1-479).
T3 sequence: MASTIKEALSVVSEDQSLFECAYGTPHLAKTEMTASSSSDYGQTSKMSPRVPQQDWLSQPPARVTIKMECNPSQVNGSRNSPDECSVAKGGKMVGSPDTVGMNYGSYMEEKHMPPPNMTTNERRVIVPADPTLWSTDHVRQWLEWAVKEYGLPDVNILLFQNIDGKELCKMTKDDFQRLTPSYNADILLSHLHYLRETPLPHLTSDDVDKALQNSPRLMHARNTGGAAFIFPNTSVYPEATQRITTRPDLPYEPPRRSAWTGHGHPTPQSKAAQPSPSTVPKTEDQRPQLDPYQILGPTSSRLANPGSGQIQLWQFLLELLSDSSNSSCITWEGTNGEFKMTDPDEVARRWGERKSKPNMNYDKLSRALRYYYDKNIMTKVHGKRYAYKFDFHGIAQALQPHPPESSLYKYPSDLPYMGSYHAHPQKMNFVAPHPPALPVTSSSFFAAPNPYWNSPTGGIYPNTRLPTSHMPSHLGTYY
The essentials:
as §1

Test [4] concerns the target ELF1 (Homo sapiens, UniProt P32519 1-619). The essentials: as §1
Test [5] addresses T4, EHF (Homo sapiens, UniProt Q9NZC4 1-300).
T4 sequence: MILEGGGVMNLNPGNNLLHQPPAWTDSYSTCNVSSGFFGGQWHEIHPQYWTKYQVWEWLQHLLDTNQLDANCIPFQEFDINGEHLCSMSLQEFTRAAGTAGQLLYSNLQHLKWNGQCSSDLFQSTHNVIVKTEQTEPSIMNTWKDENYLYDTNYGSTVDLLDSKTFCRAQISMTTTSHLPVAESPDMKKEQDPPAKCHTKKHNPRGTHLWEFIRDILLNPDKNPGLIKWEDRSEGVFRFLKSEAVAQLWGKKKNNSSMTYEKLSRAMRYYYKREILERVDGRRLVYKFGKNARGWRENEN
The essentials:
as §1

The target of test [6] is SPIB (Homo sapiens, UniProt Q01892 1-262). The essentials:
as §1

In test [7] the target is T5, ELK3 (Homo sapiens, UniProt P41970 1-407).
T5 sequence: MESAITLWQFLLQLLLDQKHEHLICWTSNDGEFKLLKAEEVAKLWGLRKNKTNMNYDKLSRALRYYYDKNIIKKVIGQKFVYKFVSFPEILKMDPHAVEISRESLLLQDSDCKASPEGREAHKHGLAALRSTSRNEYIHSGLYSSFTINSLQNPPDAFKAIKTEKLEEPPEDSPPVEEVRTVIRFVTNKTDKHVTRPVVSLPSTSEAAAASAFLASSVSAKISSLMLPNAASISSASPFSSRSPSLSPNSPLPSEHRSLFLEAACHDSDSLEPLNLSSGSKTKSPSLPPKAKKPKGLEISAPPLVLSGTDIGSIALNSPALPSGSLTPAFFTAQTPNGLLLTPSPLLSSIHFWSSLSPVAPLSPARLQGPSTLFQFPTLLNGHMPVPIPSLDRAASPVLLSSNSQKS
The essentials: as §1

In test [8] the target is T6, SPIC (Homo sapiens, UniProt Q8N5J4 1-248).
T6 sequence: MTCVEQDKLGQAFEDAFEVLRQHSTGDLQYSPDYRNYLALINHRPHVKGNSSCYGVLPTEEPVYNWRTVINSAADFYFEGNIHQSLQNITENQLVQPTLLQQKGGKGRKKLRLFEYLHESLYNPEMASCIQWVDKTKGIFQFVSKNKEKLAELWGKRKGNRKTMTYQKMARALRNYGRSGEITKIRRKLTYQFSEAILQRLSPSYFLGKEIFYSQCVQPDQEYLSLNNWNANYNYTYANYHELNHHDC
The gist of the method:
as §1

For test [9], the target named is ELF4 (Homo sapiens, UniProt Q99607 1-663). The gist of the method: as §1
For test [10], the target named is T7, ELK4 (Homo sapiens, UniProt P28324-2 1-405).
T7 sequence: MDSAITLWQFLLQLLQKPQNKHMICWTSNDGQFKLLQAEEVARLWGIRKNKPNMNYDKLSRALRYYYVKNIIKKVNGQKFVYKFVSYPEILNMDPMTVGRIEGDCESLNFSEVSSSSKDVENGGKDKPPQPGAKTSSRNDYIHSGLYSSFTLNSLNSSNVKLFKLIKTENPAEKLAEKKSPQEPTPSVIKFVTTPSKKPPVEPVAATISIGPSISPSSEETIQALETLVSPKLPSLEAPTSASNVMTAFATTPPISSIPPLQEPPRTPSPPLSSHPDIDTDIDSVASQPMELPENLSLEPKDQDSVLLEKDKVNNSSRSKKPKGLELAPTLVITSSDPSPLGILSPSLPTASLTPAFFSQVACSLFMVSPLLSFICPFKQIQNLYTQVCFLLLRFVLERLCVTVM
The gist of the method: as §1

Test [11] has as its target ETV1 (Homo sapiens, UniProt P50549 1-477). The essentials:
as §1

The target of test [12] is T8, ERF (Homo sapiens, UniProt P50548 1-548).
T8 sequence: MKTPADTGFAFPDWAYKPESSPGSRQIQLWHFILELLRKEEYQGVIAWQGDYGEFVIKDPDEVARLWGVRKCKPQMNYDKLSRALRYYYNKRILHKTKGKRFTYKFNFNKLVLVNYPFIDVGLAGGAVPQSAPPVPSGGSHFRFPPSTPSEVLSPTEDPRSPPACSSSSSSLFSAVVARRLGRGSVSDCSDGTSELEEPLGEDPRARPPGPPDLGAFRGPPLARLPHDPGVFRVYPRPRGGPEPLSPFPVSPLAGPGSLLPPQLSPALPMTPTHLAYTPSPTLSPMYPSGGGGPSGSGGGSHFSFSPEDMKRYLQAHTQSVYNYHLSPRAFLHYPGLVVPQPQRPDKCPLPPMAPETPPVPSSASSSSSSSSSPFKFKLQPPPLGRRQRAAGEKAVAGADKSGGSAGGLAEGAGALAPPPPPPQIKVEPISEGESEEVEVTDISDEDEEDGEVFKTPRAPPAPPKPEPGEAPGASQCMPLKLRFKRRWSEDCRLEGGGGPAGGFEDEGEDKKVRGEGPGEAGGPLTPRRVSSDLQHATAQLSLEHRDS
The gist of the method:
as §1

For test [13], the target named is T9, ETV3L (Homo sapiens, UniProt Q6ZN32 1-361).
T9 sequence: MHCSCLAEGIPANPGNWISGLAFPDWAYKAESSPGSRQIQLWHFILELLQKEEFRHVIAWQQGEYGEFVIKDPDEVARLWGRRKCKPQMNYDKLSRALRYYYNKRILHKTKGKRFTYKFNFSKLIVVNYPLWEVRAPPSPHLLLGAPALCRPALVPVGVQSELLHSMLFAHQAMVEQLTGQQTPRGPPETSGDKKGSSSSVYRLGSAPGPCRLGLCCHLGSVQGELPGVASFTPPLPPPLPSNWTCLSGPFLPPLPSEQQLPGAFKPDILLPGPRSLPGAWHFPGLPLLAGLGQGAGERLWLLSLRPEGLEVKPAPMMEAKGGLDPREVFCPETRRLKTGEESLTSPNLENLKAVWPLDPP
The essentials: as §1

Test [14] addresses T10, ETS2 (Homo sapiens, UniProt P15036 1-469).
T10 sequence: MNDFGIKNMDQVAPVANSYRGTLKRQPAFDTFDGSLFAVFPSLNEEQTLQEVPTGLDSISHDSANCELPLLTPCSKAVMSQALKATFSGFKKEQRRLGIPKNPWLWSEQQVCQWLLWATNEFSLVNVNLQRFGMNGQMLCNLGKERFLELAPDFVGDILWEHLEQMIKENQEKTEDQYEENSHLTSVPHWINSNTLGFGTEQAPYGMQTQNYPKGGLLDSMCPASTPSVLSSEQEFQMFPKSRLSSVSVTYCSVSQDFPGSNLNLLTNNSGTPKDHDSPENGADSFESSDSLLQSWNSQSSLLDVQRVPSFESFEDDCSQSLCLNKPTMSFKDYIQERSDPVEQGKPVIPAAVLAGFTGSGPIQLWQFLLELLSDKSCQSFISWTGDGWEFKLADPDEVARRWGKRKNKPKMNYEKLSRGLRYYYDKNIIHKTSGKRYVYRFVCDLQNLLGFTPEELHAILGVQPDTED
The essentials:
as §1

Test [15] concerns the target T11, SPDEF (Homo sapiens, UniProt O95238 1-335).
T11 sequence: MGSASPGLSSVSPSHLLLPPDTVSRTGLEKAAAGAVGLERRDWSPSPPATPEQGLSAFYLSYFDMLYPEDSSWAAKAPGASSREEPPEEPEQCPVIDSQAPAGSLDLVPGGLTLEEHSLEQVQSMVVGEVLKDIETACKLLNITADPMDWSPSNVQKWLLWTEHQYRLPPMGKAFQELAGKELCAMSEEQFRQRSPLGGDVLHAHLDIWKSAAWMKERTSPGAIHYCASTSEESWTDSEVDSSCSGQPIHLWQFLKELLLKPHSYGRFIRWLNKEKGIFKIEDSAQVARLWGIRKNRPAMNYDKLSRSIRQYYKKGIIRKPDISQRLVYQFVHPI
The gist of the method:
as §1

The target of test [16] is T12, ETV7 (Homo sapiens, UniProt Q9Y603 1-341).
T12 sequence: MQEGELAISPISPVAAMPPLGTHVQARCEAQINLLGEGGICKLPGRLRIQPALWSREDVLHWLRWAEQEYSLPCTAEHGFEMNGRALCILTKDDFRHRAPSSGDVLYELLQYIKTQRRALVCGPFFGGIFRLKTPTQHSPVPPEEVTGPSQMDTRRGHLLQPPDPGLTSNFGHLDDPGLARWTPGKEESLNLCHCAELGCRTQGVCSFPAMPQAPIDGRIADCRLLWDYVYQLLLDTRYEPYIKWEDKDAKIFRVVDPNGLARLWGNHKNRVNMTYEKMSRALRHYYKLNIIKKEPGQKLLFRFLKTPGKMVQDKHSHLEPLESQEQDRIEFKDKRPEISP
The essentials: as §1

For test [17], the target named is ETV6 (Homo sapiens, UniProt P41212 1-452). The essentials:
as §1

This passage reports binding signal results from publication PMC7862700, “An all-to-all approach to the identification of sequence-specific readers for epigenetic DNA modifications on cytosine”.

Sequence of ETV1 (P50549 whole entry): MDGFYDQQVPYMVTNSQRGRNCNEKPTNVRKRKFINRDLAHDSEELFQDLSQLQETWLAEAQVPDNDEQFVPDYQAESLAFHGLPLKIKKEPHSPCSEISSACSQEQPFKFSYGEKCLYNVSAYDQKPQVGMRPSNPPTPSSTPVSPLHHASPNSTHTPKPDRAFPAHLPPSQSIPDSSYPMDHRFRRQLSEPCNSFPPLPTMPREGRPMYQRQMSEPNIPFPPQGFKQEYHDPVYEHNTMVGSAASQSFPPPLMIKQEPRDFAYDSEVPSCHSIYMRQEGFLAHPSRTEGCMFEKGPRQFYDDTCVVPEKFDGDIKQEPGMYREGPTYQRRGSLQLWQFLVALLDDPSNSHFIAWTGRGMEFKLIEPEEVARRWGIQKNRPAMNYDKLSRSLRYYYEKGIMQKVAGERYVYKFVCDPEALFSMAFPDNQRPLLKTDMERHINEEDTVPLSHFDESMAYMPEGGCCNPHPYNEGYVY
Sequence of ETV6 (P41212 whole entry): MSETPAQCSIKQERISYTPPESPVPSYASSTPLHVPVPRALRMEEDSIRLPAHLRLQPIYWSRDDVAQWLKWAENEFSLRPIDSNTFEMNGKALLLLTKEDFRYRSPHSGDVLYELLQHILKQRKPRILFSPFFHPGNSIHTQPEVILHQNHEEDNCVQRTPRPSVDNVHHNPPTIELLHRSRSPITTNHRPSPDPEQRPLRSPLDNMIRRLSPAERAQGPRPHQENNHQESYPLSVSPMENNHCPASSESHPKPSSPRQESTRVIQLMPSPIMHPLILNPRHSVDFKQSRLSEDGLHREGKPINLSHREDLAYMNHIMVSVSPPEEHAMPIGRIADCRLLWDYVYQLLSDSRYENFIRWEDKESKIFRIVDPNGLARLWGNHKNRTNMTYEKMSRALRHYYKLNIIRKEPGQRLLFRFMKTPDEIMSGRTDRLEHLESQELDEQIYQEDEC
Sequence of SPIB (Q01892 whole entry): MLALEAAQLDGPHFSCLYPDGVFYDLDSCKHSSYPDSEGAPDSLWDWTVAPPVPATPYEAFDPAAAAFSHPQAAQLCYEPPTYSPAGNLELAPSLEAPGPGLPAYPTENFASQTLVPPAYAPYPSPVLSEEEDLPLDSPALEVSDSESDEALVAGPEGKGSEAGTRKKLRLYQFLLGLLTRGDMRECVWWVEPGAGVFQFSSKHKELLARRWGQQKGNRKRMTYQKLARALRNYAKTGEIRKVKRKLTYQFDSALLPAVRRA
Sequence of ELF4 (Q99607 whole entry): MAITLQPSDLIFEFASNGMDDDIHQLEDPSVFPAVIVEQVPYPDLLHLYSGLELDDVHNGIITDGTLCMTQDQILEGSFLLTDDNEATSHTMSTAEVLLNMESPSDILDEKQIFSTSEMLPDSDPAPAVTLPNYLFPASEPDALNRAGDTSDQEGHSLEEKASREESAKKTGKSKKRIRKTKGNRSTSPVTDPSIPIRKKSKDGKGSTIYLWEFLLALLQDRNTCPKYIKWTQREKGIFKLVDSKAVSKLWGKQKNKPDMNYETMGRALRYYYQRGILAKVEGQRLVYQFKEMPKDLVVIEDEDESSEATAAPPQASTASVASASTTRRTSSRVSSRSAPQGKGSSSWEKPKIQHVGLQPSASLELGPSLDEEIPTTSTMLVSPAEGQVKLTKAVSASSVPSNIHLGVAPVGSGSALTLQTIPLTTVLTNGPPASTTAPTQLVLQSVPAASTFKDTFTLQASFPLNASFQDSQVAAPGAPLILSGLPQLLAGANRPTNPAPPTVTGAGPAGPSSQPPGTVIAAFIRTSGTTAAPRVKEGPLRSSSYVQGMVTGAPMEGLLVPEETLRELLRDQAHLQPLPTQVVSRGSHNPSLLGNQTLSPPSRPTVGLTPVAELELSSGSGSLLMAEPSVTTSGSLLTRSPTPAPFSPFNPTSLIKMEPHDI
Sequence of ELF1 (P32519 whole entry): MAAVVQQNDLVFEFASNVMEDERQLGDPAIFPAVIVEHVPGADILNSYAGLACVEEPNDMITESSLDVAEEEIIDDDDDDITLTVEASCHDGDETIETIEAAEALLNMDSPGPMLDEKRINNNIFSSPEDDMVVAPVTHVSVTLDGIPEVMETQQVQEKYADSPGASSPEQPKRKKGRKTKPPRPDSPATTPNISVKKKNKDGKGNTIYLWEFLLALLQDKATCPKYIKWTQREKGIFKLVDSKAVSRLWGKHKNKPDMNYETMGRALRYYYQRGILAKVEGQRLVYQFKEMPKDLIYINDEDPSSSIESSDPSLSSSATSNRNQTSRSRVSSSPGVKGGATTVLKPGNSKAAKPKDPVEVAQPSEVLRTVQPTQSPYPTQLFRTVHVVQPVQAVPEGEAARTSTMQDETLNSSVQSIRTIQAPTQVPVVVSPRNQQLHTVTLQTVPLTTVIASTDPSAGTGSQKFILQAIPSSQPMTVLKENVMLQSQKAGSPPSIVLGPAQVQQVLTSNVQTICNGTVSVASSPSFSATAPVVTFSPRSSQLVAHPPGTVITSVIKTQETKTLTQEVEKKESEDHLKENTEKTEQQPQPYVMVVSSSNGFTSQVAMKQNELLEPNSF

With CGTCTG, the binding signal in test [1] was 1.06 fold enrichment (6-mer frequency, TF over GST control); in test [2] it was 1.06 fold enrichment (6-mer frequency, TF over GST control); in test [3] it was 1.11 fold enrichment (6-mer frequency, TF over GST control); in test [4] it was 1.11 fold enrichment (6-mer frequency, TF over GST control); in test [5], 1.07 fold enrichment (6-mer frequency, TF over GST control); in test [6] it was 1.18 fold enrichment (6-mer frequency, TF over GST control). The binding signal in test [7] was 1.05 fold enrichment (6-mer frequency, TF over GST control); in [8], 1.17 fold enrichment (6-mer frequency, TF over GST control); in test [9], 1.05 fold enrichment (6-mer frequency, TF over GST control); in test [10], 1.08 fold enrichment (6-mer frequency, TF over GST control); in [11], 1.12 fold enrichment (6-mer frequency, TF over GST control); in [12], 1.11 fold enrichment (6-mer frequency, TF over GST control). In addition, the binding signal in test [13] was 1.14 fold enrichment (6-mer frequency, TF over GST control); in [14], 1.08 fold enrichment (6-mer frequency, TF over GST control); in [15], 1.05 fold enrichment (6-mer frequency, TF over GST control); in [16] it was 1.02 fold enrichment (6-mer frequency, TF over GST control); in test [17] it was 1.01 fold enrichment (6-mer frequency, TF over GST control).
